Values joined by “and” are separate entries in the source; they are usually repeats but may differ in a detail not shown here. Equal values may be shown once. Records with an inconclusive call do not appear. Active and inactive are the calls of the source. Unless noted, the call rests on the fitted dose curve; in most records, active means well fitted curve in the direction sought with a large enough effect; inconclusive means small, poorly fitted or top-dose-only effect, or another doubt; inactive means no such curve, though single readings can be large; an effect the other way counts as inactive or inconclusive.
What was measured:
[1] = molecular target: Glucocorticoid receptor (Homo sapiens) (UniProt P04150); test: GR-GFP Redistribution (AID 450;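 active means compounds whose dose series gives a full or clear partial fitted curve of increased nuclear translocation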; further: potency means the concentration at half of the fitted maximal effect); details: U2OS GR-GFP nuclear translocation, laser cytometry, 2 h
Glucocorticoid receptor (Homo sapiens), sequence (P04150 whole entry, looked up, the tested form may be a part): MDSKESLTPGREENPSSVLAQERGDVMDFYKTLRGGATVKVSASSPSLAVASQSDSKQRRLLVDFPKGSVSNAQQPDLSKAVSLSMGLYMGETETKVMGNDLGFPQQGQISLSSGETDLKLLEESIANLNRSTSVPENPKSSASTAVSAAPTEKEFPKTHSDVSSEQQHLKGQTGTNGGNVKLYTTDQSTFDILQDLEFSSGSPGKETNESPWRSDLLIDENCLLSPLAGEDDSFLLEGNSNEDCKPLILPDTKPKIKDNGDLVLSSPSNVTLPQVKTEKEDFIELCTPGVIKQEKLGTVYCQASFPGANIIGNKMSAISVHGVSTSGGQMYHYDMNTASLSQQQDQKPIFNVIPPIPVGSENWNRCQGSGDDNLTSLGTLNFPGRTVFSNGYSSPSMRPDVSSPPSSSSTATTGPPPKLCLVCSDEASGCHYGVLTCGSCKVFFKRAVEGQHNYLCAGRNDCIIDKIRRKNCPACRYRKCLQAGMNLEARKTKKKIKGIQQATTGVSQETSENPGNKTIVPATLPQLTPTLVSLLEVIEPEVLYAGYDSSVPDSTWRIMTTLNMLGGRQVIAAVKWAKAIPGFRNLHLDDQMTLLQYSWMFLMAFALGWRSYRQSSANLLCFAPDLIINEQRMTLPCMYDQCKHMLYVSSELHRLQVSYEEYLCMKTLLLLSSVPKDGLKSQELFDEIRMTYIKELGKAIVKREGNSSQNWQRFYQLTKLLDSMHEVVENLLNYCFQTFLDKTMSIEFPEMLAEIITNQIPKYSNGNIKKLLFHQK

[2] = molecular target: Glucocorticoid receptor (Homo sapiens) (UniProt P04150); test: GR-EFC Redistribution (AID 451; calls by dose curve; further: potency means the concentration at half of the fitted maximal effect); details: CHO-K1 GR-EFC translocation, beta-gal luminescence, 2 h
Procedure, shortened: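 CHO-K1 cells stably expressing nuclear-localized β-gal enzyme acceptor and GR fused C-terminally to the enzyme donor fragment; ligand-driven nuclear translocation restores β-gal by complementation. Compounds titrated up to 46 uM final, 2 h at 37 °C; luminescence read.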

[3] = molecular target: Mitogen-activated protein kinase 10 (Mus musculus) (UniProt Q61831); test: JNK3 AlphaScreen Assay (AID 530; active means well fitted curve in either direction with a large enough effect, not every such curve was filed as active;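 further: kinase came from lysate of stimulated human HepG2 cells; signal reports phosphorylation of biotinylated GST-cJun 1-79 at Ser73 with 10 µM ATP; on the % scale 0 is the no-effect control and ±100 the full control effect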); details: JNK3 lysate, c-Jun phosphorylation; series mostly up to 25.6 µM
Procedure, shortened: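 JNK3 came from HepG2 lysates pre-activated with IL-1beta and TNF-alpha and phosphorylated biotinylated GST-cJun (1-79) at 10 uM ATP, pH 7.6, room temperature. Compounds were titrated. AlphaScreen signal used anti-phospho-cJun (Ser73) antibody.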

[4] = qHTS Assay for Lipid Storage Modulators (AID 1519; calls by dose curve; on activity change, negative = inhibition: on the % scale 0 is the no-effect control and ±100 the full control effect); details: Drosophila S3 cells, BODIPY lipid droplet/cell ratio, laser cytometry, cells loaded with oleic acid
Procedure, shortened: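 Cells seeded at 5,000 per well were treated with compounds over a concentration series and loaded with oleic acid (400 uM, as added). Lipid droplet fluorescence (488 nm excitation, 500-530 nm channel) was read by laser-scanning cytometry and normalized to 20 uM Triacsin C.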

[5] = molecular target: Ubiquitin carboxyl-terminal hydrolase 1 (Homo sapiens) (UniProt O94782); test: Inhibitors of USP1/UAF1: Pilot qHTS (AID 504865); details: purified USP1/UAF1, Ub-rhodamine cleavage fluorescence; series mostly up to 114 µM; further: nearly all actives have a fitted effect of over 35% in size; further: potency means the concentration at half of the fitted maximal effect;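 on activity change, negative = inhibition: rhodamine fluorescence freed from ubiquitin-rhodamine substrate followed over time; top concentration of the series differs between compounds; on the % scale 0 is the no-effect control and ±100 the full control effect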
Ubiquitin carboxyl-terminal hydrolase 1 (Homo sapiens), sequence (O94782 whole entry, looked up): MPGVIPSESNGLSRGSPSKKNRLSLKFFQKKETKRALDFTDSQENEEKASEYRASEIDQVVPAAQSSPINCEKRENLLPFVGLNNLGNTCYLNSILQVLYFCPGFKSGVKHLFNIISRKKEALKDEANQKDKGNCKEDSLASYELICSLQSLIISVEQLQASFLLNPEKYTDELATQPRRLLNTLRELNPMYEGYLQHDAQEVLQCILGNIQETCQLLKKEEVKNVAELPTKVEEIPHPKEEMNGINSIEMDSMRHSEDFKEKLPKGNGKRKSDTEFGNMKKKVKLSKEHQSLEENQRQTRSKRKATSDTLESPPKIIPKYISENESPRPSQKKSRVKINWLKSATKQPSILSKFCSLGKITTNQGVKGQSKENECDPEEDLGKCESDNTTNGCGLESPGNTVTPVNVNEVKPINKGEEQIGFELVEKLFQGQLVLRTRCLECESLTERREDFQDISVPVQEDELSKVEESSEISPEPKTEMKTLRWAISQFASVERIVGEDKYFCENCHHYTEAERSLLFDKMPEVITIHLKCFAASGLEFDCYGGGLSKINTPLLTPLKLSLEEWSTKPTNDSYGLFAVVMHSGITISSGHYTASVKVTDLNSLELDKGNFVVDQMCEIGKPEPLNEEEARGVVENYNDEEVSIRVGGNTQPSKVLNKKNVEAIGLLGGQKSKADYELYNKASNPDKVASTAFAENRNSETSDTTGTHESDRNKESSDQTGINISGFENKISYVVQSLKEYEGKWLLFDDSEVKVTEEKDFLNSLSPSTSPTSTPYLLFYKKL
Procedure, shortened: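 USP1/UAF1 complex (1nM) preincubated with compound 15 min at room temperature, then Ub-Rho substrate (150nM final) added. Fluorescence read kinetically at 480/540 nm, 6 reads every 60 seconds. Buffer: 50mM HEPES pH 7.8, 0.5mM EDTA, 0.1 mg/ml BSA, 1mM TCEP, 0.01% Tween-20.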

[6] = molecular target: ATP-dependent 6-phosphofructokinase (Trypanosoma brucei brucei) (UniProt O15648); test: qHTS Assay to Find Inhibitors of T. brucei phosphofructokinase: hit validation (AID 492961);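 further: luminescence reports ADP formed as PFK phosphorylates fructose-6-phosphate with ATP; on the % scale 0 is the no-effect control and ±100 the full control effect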; details: T. brucei PFK, ADP-Glo luminescence; series mostly up to 24.3 µM
ATP-dependent 6-phosphofructokinase (Trypanosoma brucei brucei), sequence (O15648 whole entry, looked up): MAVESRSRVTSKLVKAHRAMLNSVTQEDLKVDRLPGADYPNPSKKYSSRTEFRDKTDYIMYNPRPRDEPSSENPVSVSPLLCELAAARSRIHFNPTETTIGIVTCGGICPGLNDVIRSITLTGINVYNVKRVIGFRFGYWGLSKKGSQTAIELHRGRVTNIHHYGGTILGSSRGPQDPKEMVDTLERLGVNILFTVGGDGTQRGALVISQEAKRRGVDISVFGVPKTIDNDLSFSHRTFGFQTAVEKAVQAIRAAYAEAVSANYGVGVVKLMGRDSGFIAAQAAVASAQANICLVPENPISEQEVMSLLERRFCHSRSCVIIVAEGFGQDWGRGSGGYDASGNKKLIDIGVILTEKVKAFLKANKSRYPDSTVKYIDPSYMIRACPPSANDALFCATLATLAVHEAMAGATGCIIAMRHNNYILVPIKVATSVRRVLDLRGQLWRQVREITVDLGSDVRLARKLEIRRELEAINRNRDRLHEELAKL
Procedure, shortened: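 Percent activity derived from corrected luminescence, normalized between 0x and 1x enzyme controls, then fitted to concentration-response curves. Conditions: 1.25 nM PFK, 0.1 mM ATP, 0.5 mM F6P, 45 min RT.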

[7] = system: 3D7; test: qHTS profiling for inhibitors of Plasmodium falciparum proliferation (AID 504749);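 further: 0% = DMSO vehicle and full inhibition = artemisinin control; nearly all actives have a fitted effect of over 60% in size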; details: P. falciparum in erythrocytes, SYBR Green DNA, 72 h; series mostly up to 12.8 µM
Procedure, shortened: (§1)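 P. falciparum-infected erythrocytes (0.3% parasitemia, 2.5% hematocrit final) were exposed to compounds for 72 h at 37 C in 5% CO2, then lysed with SYBR Green buffer overnight at room temperature; parasite DNA fluorescence was normalized to artemisinin and DMSO controls.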

[8] = system: SC27B; test: as above; details: P. falciparum in erythrocytes, SYBR Green DNA, 72 h; series mostly up to 12.8 µM
Procedure, shortened: as §1

[9] = as above; details: P. falciparum in erythrocytes, SYBR Green DNA, 72 h, at 12.8 µM (top of the series)
Procedure, shortened: as §1

[10] = system: AS120; test: as above; details: P. falciparum in erythrocytes, SYBR Green DNA, 72 h; series mostly up to 12.8 µM
Procedure, shortened: as §1

[11] = system: C2A; test: as above; details: P. falciparum in erythrocytes, SYBR Green DNA, 72 h; series mostly up to 12.8 µM
Procedure, shortened: as §1

[12] = system: CP217; test: as above; details: P. falciparum in erythrocytes, SYBR Green DNA, 72 h; series mostly up to 12.8 µM
Procedure, shortened: as §1

[13] = system: CP237; test: as above; details: P. falciparum in erythrocytes, SYBR Green DNA, 72 h; series mostly up to 12.8 µM
Procedure, shortened: as §1

[14] = system: CP238; test: as above; details: P. falciparum in erythrocytes, SYBR Green DNA, 72 h; series mostly up to 12.8 µM
Procedure, shortened: as §1

[15] = system: CP252; test: as above; details: P. falciparum in erythrocytes, SYBR Green DNA, 72 h; series mostly up to 12.8 µM
Procedure, shortened: as §1

[16] = system: CP262; test: as above; details: P. falciparum in erythrocytes, SYBR Green DNA, 72 h; series mostly up to 12.8 µM
Procedure, shortened: as §1

[17] = system: CP269; test: as above; details: P. falciparum in erythrocytes, SYBR Green DNA, 72 h; series mostly up to 12.8 µM
Procedure, shortened: as §1

[18] = system: CP297; test: as above; details: P. falciparum in erythrocytes, SYBR Green DNA, 72 h; series mostly up to 12.8 µM
Procedure, shortened: as §1

[19] = system: ECU; test: as above; details: P. falciparum in erythrocytes, SYBR Green DNA, 72 h; series mostly up to 12.8 µM
Procedure, shortened: as §1

[20] = system: PAD; test: as above; details: P. falciparum in erythrocytes, SYBR Green DNA, 72 h; series mostly up to 12.8 µM
Procedure, shortened: as §1

[21] = measured here: cell count channel max response
[22] = measured here: lipid channel max response

FC(F)(F)c1ccccc1-c1ccc2ncnc(NC3CCNCC3)c2c1
6.31%: max response [4, 22]
inactive: Potency [1] > 46 µM | Potency [2] > 46 µM | Potency [3] | activity change, negative = inhibition ([4]; at 57.5 µM (top of the series)) -0.848% | Potency [5]
8.99%: max response [4, 21]

COc1ccc(-c2cc(=O)c3c(O)cc(O)cc3o2)cc1
23.2%: max response [4, 22]
4.93%: max response [4, 21]
inactive: Potency [1] > 20.6 µM | Potency [2] > 20.6 µM | Potency [3] | activity change, negative = inhibition ([4]; at 57.5 µM (top of the series)) 14.6% | Potency [5]

Nc1ncnc2c1nc(Br)n2[C@H]1O[C@H]2COP(=O)(O)O[C@H]2[C@@H]1O
0.508%: max response [4, 22]
inactive: Potency [1] > 46 µM | Potency [2] > 46 µM | activity change, negative = inhibition ([4]; at 57.5 µM (top of the series)) -1.26% | Potency [5]
2.68%: max response [4, 21]

O=C(O)[C@@H]1[C@@H]2C[C@H]3c4[nH]c5ccccc5c4CCN3C[C@@H]2CC[C@@H]1O
-6.3%: max response [4, 21]
inactive: Potency [1] > 20.6 µM and > 46 µM | Potency [2] > 20.6 µM and > 46 µM | Potency [3] | activity change, negative = inhibition ([4]; at 25.7 µM (top of the series)) 0.95% | outcome [6] | Potency [7] | Potency [8]
-6.11%: max response [4, 22]
active: Potency [5] 28.2 µM

O=c1cc(-c2cccc(O)c2)oc2cc(O)ccc12
28%: max response [4, 22]
inactive: Potency [1] > 46 µM | Potency [2] > 46 µM | Potency [3] | activity change, negative = inhibition ([4]; at 57.5 µM (top of the series)) 8.05%
22.9%: max response [4, 21]

NC[C@@H]1O[C@@H](O[C@H]2[C@H](O)[C@H](O[C@@H]3O[C@H](CO)[C@@H](O)[C@H](N)[C@@H]3O)[C@@H](N)C[C@H]2N)[C@H](N)C[C@@H]1O
-6.77%: max response [4, 22]
-4.83%: max response [4, 21]
inactive: Potency [3] | activity change, negative = inhibition ([4]; at 25.7 µM (top of the series)) -2.29% | activity, negative = inhibition ([9]; parasite line A) 9.72% | activity, negative = inhibition ([9]; parasite line B) 18.7% | Potency [7] | Potency [10] | Potency [11] | Potency [12] | Potency [13] | Potency [14] | Potency [15] | Potency [16] | Potency [17] | Potency [18] | Potency [19] | Potency [20] | Potency [8]

CO[C@@H]1CC[C@@]2(C)[C@@H](CC[C@@]3(C)[C@H]2CC=C2[C@H]4CC(C)(C)[C@H](O)[C@@H](OC(C)=O)[C@]4(CO)[C@H](O)C[C@]23C)[C@@]1(C)CO (tested in a mixture with another compound)
inactive: Potency [1] > 20.6 µM | Potency [2] > 20.6 µM | Potency [3] | activity change, negative = inhibition ([4]; at 25.7 µM (top of the series)) 0.0322% | Potency [5]
7.61%: max response [4, 22]
6.28%: max response [4, 21]

O=C1C=CC(=O)c2c1ccc1c2ccc2ccccc21
inactive: Potency [1] > 20.6 µM | Potency [2] > 20.6 µM | Potency [3] | activity change, negative = inhibition ([4]; at 25.7 µM (top of the series)) -0.997%
-3.16%: max response [4, 22]
-0.715%: max response [4, 21]

CN1CCC[C@@H](CC2c3ccccc3Sc3ccccc32)C1
-0.662%: max response [4, 21]
-6.24%: max response [4, 22]
inactive: Potency [1] > 20.6 µM | Potency [2] > 20.6 µM | Potency [3] | activity change, negative = inhibition ([4]; at 25.7 µM (top of the series)) -5.3% | outcome [6] | Potency [5] | activity, negative = inhibition ([9]; parasite line A) -16.3% | Potency [11] | Potency [12] | Potency [14] | Potency [15] | Potency [16] | Potency [17] | Potency [18] | Potency [19] | Potency [20] | Potency [8]
